# Measured values taken from PubChem BioAssay (NCATS).
# Records with an inconclusive call do not appear. Unmarked numbers belong to inactive results. Activity calls are given as the source filed them. Calls follow the shape of the dose curve; as a rule, active = well fitted cell-killing curve with a large enough effect; inconclusive = small, poorly fitted or top-dose-only effect; inactive = no such curve, though single readings can be large or run the other way.
# Test: qHTS of pediatric cancer cell lines to identify multiple opportunities for drug repurposing: Primary screen for NB-EBc1 cells (AID 1347095)
# Settings: NB-EBc1 neuroblastoma viability, CellTiter-Glo luminescence, 48 h; series mostly up to 46 µM; activity change, negative = cytotoxic: at the top concentration
# Excerpt: Drug repurposing or repositioning has been offered as a strategy for drug development in oncology programs. This approach has special potential for childhood cancers and other rare or orphan diseases, where the expected return on new drug development has been a disincentive to pharmaceuticals. […] In this project we exploit the poly-pharmacology of drugs to discover new indications via phenotypic screening of a panel of 19 well-characterized cell lines derived from solid tumors seen in children and adolescents. The goal is to identify approved drugs with previously unrecognized anticancer properties that has the potential to reveal new mechanisms and biological processes involved in carcinogenesis or drug resistance. We employed a titration-based paradigm (quantitative high-throughput screening or qHTS), where all compounds were tested at multiple concentrations for their effect on cell viability. Concentration-response curves (CRCs) were derived directly from the primary screen, and both potency and efficacy values were used to identify compounds with robust bioactivity profiles. We screened the NIH Chemical Genomics Center (NCGC) Pharmaceutical Collection (NPC) and Mechanism Interrogation Plate (MIPE) small molecule collections of approved and investigational compounds against these cell lines; and measured metabolically active cells after 48 hours of compound treatment as a proxy for cell viability. […] Assay Submitter: Nathalia J. Martinez, National Center for Advancing Translational Sciences, National Institutes of Health, Rockville, MD, USA; email: natalia.martinez@nih.gov Shen, M et al. Quantitative high-throughput phenotypic screening of pediatric cancer cell lines identifies multiple opportunities for drug repurposing. Oncotarget 2017 Dec 19;9(4):4758-4772. PMID 29435139.
# The cells were obtained from University of North Carolina (UNC), Pediatric Preclinical Testing Program (PPT), and Coriell Institute (CI). qHTS cell viability assay: Cells were assayed in growth media at a density of 500-1,000 cells/well. Five microliters of cells were dispensed into 1,536-well, white, solid-bottom, TC-treated plates (Greiner Bio One) using a multidrop dispenser and incubated at 37 degrees C, 5% CO2, under a humidified atmosphere for 5 hours. Twenty-three nanoliters of compounds and controls (neutral control DMSO or positive control bortezomib at final concentration of 2.3 µM) were subsequently transferred by Kalypsys pintool. For primary screens, the MIPE collection was tested at 11-point dilutions (final concentrations range from 0.78 nM to 46 µM) and the NPC collection at 8-point dilutions (final concentrations range from 0.59 nM to 46 µM). Compounds tested in follow-up screens were assayed at 11-point dilutions. Cells were incubated for 48 hours, followed by addition of 3 µL of CellTiter-Glo (Promega). After a 15 min incubation at room temperature, samples were analyzed for luminescence intensity using a ViewLux High-throughput CCD imager equipped with clear filters.
# Potency is read from the fitted curve at half-maximal effect.
Compound,"activity change, negative = cytotoxic",Potency
CCC(C)C(C)(COC(N)=O)COC(N)=O (stereo not given),8.91%,
COc1cccc([C@@]2(O)CCCC[C@@H]2CN(C)C)c1,10.4%,
O=c1[nH]oc2c1CCNC2,3.15%,
CC(C)NC(C)C,23.2%,
CCCCCCCCCC(=O)O[C@H]1CC[C@H]2[C@@H]3CCC4=CC(=O)CC[C@@H]4[C@H]3CC[C@]12C,2.74%,
Nc1ccc([As](=O)(O)O)cc1,18.5%,
CCC(CC)(CNC(=O)CCCO)c1cccc(OC)c1,20.9%,
CC1(C)C(C=C(Cl)Cl)C1C(=O)OC(C#N)c1cccc(Oc2ccccc2)c1 (stereo not given),6.34%,
C[C@@H](N)[C@@H](O)c1ccccc1,16.1%,
CCCN(CCC)C(=O)Cc1c(-c2ccc(Cl)cc2)nc2ccc(Cl)cn12,2.84%,
CC(=O)C1CCOC1=O (stereo not given),27.2%,
CNCC(=O)c1ccc(O)c(O)c1,-2.84%,
COC(=O)[C@@H](N)CCCN/C(N)=N/[N+](=O)[O-],8.97%,
Cc1ncsc1CCCl,17.4%,
O=c1c(C2CC(c3ccc(-c4ccc(Br)cc4)cc3)Cc3ccccc32)c(O)sc2ccccc12 (stereo not given),,7.5 µM (active)
CCc1cc2c(s1)-n1c(C)nnc1CN=C2c1ccccc1Cl,5.53%,
C[C@H]1[C@@H]2Cc3ccc(O)cc3[C@@]1(C)CCN2C,-9.56% [at 231 µM],
CCCOC(=O)c1cncn1C(C)c1ccccc1 (stereo not given),16%,
O=C1CN=C(c2ccccc2)c2cc([N+](=O)[O-])ccc2N1,6.56%,
CCOC(=O)CC(SP(=S)(OC)OC)C(=O)OCC (stereo not given),5.13%,

Compound,"activity change, negative = cytotoxic",Potency
CC(Cc1ccccc1)NCCn1cnc2c1c(=O)n(C)c(=O)n2C (stereo not given),-13.8% [at 92.7 µM],
COc1c2c(cc3c1OCO3)CCN(C)C2,-7.63%,
COP(=S)(OC)SCN1C(=O)c2ccccc2C1=O,-9.29%,
CC(C)(C)NCC(O)c1ccccc1Cl (stereo not given),-7.14%,
CN1CC[C@]23c4c5ccc(O)c4O[C@H]2[C@@H](O)CC[C@H]3[C@H]1C5,-3.15% [at 92.7 µM],
C=C(C)[C@H]1CN[C@H](C(=O)O)[C@H]1CC(=O)O,23.4%,
CCC1(c2ccccc2)C(=O)N(COC)C(=O)N(COC)C1=O,4.47%,
C#CC(O)(C=CCl)CC (stereo not given),13%,
CN(C)CCc1c[nH]c2cccc(OP(=O)(O)O)c12,-19.7% [at 92.7 µM],
CCN(CC)CCc1c[nH]c2ccccc12,-16% [at 155 µM],
c1ccc(CN2CCNCC2)cc1,-6.72% [at 155 µM],
CCC1(CC)C(=O)C=CNC1=O,7.83%,
CN1CCC(O)(c2ccc(F)cc2)C(C(=O)c2ccc(F)cc2)C1 (stereo not given),-7.45%,
CC(C(=O)c1ccccc1)N(C)C (stereo not given),14.2%,
Clc1ccccc1N1CCNCC1,9.78%,
O=C1OC(CCN2CCCCC2)OC1(c1ccccc1)c1ccccc1 (stereo not given),-15%,
CC(C)(C)NCC(O)c1cc(Cl)c(N)c(C(F)(F)F)c1 (stereo not given),8.08%,
Nc1ccccc1C(=O)O,16.5%,
Nc1nc(N)nc(NC2CC2)n1,-4.82%,
CN1CC[C@]23c4c5ccc(O)c4O[C@H]2[C@@H](O)C=C[C@H]3[C@H]1C5,-9.97% [at 92.7 µM],
